What all share (design): scale not given: direction of the effect not stated beside the values
Test [1] has as its target Protein translocase subunit SecA (Escherichia coli (strain K12)) (UniProt P10408). The experiment in a line: Assay to Identify E. coli SecA ATPase Inhibitors. To be noted: 30 µM. The class given is functional.
In test [2] the target is T1, Ubiquitin-activating enzyme e1, putative (Leishmania donovani (strain BPK282A1)) (UniProt E9BSI1).
T1 sequence (whole entry): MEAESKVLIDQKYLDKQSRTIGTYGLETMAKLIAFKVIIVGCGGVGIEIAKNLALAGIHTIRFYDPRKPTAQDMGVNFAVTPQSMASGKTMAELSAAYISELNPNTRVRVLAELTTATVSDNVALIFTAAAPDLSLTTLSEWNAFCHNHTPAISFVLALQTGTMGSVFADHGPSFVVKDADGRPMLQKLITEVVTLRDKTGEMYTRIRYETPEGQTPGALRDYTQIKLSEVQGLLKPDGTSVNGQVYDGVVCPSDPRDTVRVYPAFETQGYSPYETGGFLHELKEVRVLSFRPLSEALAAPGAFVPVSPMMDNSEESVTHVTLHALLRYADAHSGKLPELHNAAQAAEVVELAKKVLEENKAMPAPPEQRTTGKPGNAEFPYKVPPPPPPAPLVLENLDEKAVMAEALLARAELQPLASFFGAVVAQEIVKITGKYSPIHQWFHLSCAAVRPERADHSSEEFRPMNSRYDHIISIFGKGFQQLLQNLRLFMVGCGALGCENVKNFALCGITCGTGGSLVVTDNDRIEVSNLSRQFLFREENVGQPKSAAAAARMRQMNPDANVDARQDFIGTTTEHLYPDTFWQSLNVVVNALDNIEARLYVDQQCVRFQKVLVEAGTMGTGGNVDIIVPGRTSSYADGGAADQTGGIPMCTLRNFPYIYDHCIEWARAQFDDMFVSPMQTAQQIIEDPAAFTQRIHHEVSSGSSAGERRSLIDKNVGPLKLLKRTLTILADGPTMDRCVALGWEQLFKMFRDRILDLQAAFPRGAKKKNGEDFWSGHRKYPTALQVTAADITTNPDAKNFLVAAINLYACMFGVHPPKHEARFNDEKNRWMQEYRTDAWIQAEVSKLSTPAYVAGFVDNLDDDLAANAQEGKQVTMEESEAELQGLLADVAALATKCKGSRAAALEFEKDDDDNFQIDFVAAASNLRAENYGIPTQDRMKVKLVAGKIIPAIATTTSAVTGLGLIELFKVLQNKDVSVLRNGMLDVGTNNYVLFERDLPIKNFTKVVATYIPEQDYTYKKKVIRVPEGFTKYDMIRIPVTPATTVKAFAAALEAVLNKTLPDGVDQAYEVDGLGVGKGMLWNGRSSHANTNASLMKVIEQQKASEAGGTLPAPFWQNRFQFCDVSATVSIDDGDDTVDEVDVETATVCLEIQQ
Briefly: Leishmania donovani Ubiquitin Activating Enzyme (LdE1). To be noted: 30 µM. The class given is functional.

Test [3] addresses AMP-activated protein kinase, AMPK (Homo sapiens) (UniProt P54646+O43741+P54619+Q9UGJ0+Q9Y478+Q13131+Q9UGI9). The experiment in a line: AMP-dependent Kinase enzyme assay. An in vitro enzyme assay that detects ADP turnover that is directly proportional to AMPK activity. This uses naive AMPK that is activated during the assay with MK-8722. In kind it is functional. To be noted: 30 µM.

The target in test [4] is Sialic acid-binding Ig-like lectin 9 (Homo sapiens) (UniProt Q9Y336). The experiment in a line: Hs-Siglec9 ALPHAscreen SOP 20170721. The settings on record: 10 µM. On the technique in general: Alpha assays give light when donor and acceptor beads are brought close together.
Chain of Sialic acid-binding Ig-like lectin 9 (Homo sapiens) (Q9Y336 whole entry): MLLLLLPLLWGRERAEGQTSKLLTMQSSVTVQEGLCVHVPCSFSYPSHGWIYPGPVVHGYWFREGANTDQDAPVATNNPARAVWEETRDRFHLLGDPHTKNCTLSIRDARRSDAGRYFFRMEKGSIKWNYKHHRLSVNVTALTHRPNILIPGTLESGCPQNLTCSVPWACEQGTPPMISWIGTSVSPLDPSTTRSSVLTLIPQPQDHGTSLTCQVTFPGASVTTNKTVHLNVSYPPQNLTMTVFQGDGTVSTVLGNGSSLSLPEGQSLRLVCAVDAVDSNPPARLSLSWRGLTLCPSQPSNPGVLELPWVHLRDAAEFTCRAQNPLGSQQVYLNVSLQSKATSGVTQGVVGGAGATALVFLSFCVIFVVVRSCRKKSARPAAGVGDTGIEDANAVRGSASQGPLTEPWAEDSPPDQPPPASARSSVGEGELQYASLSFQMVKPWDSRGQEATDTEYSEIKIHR
The next test concerns Trypanosoma cruzi. Briefly: Trypanosoma cruzi phosphomannomutase and mannose-1-phosphate guanylyltransferase assay. In kind it is functional. The settings on record: 10 µM.
Test [5] deals with T2, Arginase-2, mitochondrial (Homo sapiens) (UniProt P78540).
T2 sequence (whole entry): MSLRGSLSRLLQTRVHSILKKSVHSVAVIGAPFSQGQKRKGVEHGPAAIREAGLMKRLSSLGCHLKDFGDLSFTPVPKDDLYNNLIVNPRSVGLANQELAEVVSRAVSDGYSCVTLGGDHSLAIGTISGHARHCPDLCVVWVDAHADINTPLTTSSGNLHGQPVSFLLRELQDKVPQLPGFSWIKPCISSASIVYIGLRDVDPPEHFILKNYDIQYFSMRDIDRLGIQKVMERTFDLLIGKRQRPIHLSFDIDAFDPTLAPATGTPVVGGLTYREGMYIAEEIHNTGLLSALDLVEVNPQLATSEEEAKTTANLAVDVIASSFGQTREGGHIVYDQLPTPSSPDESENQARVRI
The experiment in a line: in vitro enzyme assay to detect the production of urea directly proportional to the activity of Arginase II. Also: in the data most compounds retested in dose-response had high values. The settings on record: 33.3 µM. In kind it is functional.

Test [6] has as its target T3, Proteasome subunit beta (Trypanosoma cruzi) (UniProt O96673).
T3 sequence (whole entry): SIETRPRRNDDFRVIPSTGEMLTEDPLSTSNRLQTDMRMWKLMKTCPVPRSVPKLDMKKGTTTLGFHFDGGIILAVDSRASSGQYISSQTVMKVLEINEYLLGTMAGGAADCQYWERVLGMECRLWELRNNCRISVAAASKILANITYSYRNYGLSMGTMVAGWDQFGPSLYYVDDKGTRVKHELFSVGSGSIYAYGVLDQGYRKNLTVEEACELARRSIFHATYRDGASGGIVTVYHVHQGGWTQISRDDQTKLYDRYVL
Briefly: Trypanosoma cruzi proteasome chymotrypsin-like activity (TcProtChymo) assay. Also: in the data most compounds retested in dose-response had high values. The class given is functional. To be noted: 9.37 µM.

The species named for a further test is Homo sapiens. Briefly: To identify inhibition of the IFN signalling (Jak-Stat) pathway via expression of an eGFP reporter gene under the control of an IFN-stimulated response element (ISRE) containing MxA promoter. In kind it is functional. To be noted: 30 µM. Background: In a reporter assay the amount or activity of a reporter protein is the signal.
Test [7] deals with T4, Tyrosyl-tRNA synthetase, putative (Trypanosoma cruzi (strain CL Brener)) (UniProt Q4DSP6).
T4 sequence (whole entry): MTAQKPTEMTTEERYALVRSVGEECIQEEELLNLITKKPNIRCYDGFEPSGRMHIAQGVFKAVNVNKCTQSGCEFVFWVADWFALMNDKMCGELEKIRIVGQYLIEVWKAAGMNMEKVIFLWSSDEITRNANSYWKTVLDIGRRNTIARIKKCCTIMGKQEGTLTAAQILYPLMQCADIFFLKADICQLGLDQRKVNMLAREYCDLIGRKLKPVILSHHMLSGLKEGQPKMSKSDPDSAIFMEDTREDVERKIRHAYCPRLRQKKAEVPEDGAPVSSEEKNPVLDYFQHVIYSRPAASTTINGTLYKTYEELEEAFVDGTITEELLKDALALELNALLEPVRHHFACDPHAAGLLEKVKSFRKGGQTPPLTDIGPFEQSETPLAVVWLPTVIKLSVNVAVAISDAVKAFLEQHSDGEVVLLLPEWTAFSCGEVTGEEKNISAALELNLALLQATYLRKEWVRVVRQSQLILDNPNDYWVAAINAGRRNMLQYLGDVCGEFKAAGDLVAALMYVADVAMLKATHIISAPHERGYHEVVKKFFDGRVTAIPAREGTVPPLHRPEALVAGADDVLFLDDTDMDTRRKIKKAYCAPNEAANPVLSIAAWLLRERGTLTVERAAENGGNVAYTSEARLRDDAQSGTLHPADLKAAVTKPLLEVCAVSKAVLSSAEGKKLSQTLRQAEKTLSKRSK
Briefly: Trypanosoma cruzi tyrosyl tRNA synthetase (TcYRS) _High Tyrosine SOP. Also: in the data most compounds retested in dose-response had high values. The class given is functional. To be noted: 30 µM.

Test [8] addresses T4, Tyrosyl-tRNA synthetase, putative (Trypanosoma cruzi (strain CL Brener)). Briefly: Trypanosoma cruzi tyrosyl tRNA synthetase (TcYRS) SOP. In kind it is functional. The settings on record: 30 µM.
The target of test [9] is Chromo domain-containing protein 1 (Saccharomyces cerevisiae (strain ATCC 204508 / S288c) (Baker's yeast)) (UniProt P32657). Briefly: ScCHD-1 Enzyme Inhibition Assay. Also: in the data most compounds retested in dose-response had high values. In kind it is functional. To be noted: 30 µM.
Chain of Chromo domain-containing protein 1 (Saccharomyces cerevisiae (strain ATCC 204508 / S288c) (Baker's yeast)) (P32657 whole entry, the tested form may be a part): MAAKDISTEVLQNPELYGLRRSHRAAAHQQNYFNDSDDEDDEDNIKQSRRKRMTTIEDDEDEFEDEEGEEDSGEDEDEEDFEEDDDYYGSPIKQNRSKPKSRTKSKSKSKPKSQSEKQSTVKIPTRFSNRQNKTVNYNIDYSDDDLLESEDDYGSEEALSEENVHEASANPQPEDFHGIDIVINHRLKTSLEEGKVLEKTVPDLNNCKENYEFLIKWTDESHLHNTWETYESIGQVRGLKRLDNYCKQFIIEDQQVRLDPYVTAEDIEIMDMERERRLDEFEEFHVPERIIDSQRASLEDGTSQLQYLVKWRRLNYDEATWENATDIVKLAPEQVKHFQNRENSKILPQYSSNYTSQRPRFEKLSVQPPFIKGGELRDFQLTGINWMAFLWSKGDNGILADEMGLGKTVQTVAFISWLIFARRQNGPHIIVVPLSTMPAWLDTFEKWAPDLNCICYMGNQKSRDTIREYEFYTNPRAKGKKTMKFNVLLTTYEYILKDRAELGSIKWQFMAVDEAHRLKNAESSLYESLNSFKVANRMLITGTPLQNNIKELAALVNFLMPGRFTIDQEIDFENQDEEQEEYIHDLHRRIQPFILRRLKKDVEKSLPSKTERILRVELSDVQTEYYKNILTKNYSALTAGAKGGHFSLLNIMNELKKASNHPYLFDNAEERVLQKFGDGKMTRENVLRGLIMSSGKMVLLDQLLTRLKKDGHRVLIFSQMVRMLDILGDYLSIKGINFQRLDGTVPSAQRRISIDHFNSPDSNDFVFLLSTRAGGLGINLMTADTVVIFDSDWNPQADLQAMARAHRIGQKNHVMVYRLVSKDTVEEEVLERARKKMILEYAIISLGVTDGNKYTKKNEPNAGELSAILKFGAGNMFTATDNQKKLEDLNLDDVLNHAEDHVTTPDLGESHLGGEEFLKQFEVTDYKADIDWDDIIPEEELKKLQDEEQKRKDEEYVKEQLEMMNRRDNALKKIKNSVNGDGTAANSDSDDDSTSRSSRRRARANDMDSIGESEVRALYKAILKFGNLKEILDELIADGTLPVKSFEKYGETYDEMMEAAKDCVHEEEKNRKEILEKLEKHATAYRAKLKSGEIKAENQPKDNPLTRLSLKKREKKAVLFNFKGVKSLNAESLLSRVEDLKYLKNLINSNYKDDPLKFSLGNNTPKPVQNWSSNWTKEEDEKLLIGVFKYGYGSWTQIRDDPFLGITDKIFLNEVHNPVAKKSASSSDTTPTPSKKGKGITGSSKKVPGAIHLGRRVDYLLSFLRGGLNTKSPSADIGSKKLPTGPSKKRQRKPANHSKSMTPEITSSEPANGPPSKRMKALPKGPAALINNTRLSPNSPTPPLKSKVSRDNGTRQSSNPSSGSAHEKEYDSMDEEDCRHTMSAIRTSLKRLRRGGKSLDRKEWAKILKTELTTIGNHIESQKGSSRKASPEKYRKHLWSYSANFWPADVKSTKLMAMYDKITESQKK

For some assays here: Entries with a potency or affinity are not part of this list.

Chain of Protein translocase subunit SecA (Escherichia coli (strain K12)) (P10408 whole entry): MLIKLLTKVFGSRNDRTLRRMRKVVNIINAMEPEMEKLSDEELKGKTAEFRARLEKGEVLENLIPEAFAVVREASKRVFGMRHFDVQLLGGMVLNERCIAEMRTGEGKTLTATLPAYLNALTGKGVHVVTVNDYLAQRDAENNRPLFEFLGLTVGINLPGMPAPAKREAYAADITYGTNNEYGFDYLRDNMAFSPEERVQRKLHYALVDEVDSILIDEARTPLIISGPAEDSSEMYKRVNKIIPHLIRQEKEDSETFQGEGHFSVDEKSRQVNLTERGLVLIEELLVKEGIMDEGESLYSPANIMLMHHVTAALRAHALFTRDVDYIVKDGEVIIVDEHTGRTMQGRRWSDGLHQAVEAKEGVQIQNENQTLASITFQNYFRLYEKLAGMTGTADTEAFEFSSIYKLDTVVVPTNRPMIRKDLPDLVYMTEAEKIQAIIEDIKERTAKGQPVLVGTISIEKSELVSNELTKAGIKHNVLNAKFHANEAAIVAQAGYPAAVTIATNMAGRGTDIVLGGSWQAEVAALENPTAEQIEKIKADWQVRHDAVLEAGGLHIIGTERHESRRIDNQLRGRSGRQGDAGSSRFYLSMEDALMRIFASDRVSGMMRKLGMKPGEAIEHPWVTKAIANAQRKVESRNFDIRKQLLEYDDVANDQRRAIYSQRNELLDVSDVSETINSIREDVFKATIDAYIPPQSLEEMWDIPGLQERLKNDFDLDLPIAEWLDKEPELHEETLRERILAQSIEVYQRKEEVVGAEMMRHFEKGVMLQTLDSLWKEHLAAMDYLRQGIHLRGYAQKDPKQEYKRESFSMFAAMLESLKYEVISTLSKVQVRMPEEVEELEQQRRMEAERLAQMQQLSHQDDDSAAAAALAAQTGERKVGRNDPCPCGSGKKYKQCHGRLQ

Turning to `CN(Cc1ccc(Cl)c(Cl)c1)C(=O)CNC(N)=O`, the Percent Effect in test [1] is -3.49%; in test [2], 10.5%; in test [3], 9.37%; in test [4], -5.68%; in the test on Trypanosoma cruzi it was 3.6%; in test [5] it was -13%. Further, the Percent Effect is 17.4% in test [6]; 2.07% in the test filed under Homo sapiens; 4.25% in test [7]; 15.6% in test [8]; -1.83% in [9].

Take `CC(C)c1cc(NC(=O)CN2CCc3c(nc(C(C)C)n3C)C2)on1`: the Percent Effect in [1] was -0.514%; in test [2] it was 0%; in test [3], -3.17%; in test [4], 8.75%; in the test with Trypanosoma cruzi, 2.62%; in test [5], -4.98%. The Percent Effect in [6] is 17.9%; in the test filed under Homo sapiens it was 12%; in [7], 5.83%; in test [8] it was 9.76%; in test [9], -7.27%.

Regarding `Cc1nc(C)n(CC2CCCCN2CC(=O)NC2CCOCC2)n1` (stereo not given), the Percent Effect is -5.64% in [1]; 18.2% in test [2]; 6.87% in test [3]; 5.39% in test [4]; 6.37% in the test with Trypanosoma cruzi; -6.05% in test [5]. Further, the Percent Effect was 5.07% in test [6]; -0.818% in the test filed under Homo sapiens; 3.88% in [7]; 19.5% in test [8]; -7.41% in test [9].

With `CCOC(C)c1nc(CN2CCC(CNC(C)=O)CC2)cs1` (stereo not given), the Percent Effect in [1] was -1.27%; in [2], 0%; in [3], -5.03%; in [4], 0.273%; in the test with Trypanosoma cruzi, 1.93%; in [5] it was -2.86%. Moreover, the Percent Effect is 8.97% in [6]; -19.2% in the test listed under Homo sapiens; -0.529% in test [7]; -2.44% in test [8]; -2.65% in test [9].

`CN(C)S(=O)(=O)N1C[C@@H](Oc2ccccn2)[C@H]2OCCC[C@H]21`: the Percent Effect in [1] was -3.77%; in [2], 10.4%; in test [3], 5.04%; in test [4], 3.32%; in the test with Trypanosoma cruzi, 0.493%; in [5] it was -3.23%. Besides, the Percent Effect is 8.7% in test [6]; 24.1% in the test filed under Homo sapiens; -4.23% in [7]; 8.97% in test [8]; -11.1% in test [9].

As for `O=C(COC(=O)Cc1cccs1)NCc1cccc(NC(=O)C2CC2)c1`, the Percent Effect in test [1] was -4.92%; in test [2] it was 21.1%; in [3], 1.38%; in test [4], -10.9%; in the test with Trypanosoma cruzi, -3.27%; in test [5] it was -1.08%. Besides, the Percent Effect in [6] was 3.47%; in the test filed under Homo sapiens, 4.04%; in test [7], 5.42%; in [8], 16.1%; in test [9], -4.73%.

Take `Fc1ccc(OCc2noc(CN3CCc4cncnc4C3)n2)cc1`: the Percent Effect was -0.114% in test [1]; 13.2% in [2]; -14.5% in test [3]; 2.94% in [4]; 2.26% in the test on Trypanosoma cruzi; -29.5% in test [5]. Moreover, the Percent Effect was 18.1% in test [6]; 1.44% in the test filed under Homo sapiens; 31.9% in test [7]; 21.9% in [8]; -2.74% in [9].

In the case of `Cc1cnn(CC2CCCCN2Cc2nnc(C3CC3)n2C)c1` (stereo not given), the Percent Effect in test [1] was -1.18%; in test [2], -1.27%; in test [3] it was 5%; in test [4], -0.259%; with Trypanosoma cruzi, 5.85%; in [5] it was 0.215%. Moreover, the Percent Effect was 8.75% in test [6]; -10.1% in the test filed under Homo sapiens; 3.12% in [7]; 5.06% in test [8]; -2.78% in [9].

As to `COCCN1CCN(C(=O)C2CC=CC2)Cc2cccnc21`, the Percent Effect in test [1] is -4.04%; in test [2], 8%; in [3] it was 10.1%; in test [4], 4.75%; with Trypanosoma cruzi, 7.14%; in test [5], -55.4%. The Percent Effect was 10.4% in [6]; -18.4% in the test filed under Homo sapiens; 3.12% in test [7]; 17.5% in [8]; -7.24% in [9].

On to `Cn1cc(CN2CCc3onc(COc4cccnc4)c3C2)cn1`, for which the Percent Effect is 6.35% in test [1]; 14.7% in [2]; 17.2% in [3]; -10.2% in test [4]; -9.43% in the test on Trypanosoma cruzi; -5.11% in test [5]. The Percent Effect in test [6] was 16.6%; in the test listed under Homo sapiens it was 11.8%; in test [7], 0%; in [8] it was 5.13%; in test [9] it was -10.7%.

(Values after ChEMBL document CHEMBL3988442, “University of Dundee, Small-Polar-MMV Screening Library” (2021).)
